Experimental data reported in PubChem BioAssay (NCI).
The panel holds about 83,000 compounds, 20% with a hit somewhere; the sample as a whole holds those more often.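 Percent growth is the endpoint: 0 to 100 indicates growth inhibition (40 means 60% inhibition), 0 means no net growth, and negative values indicate cell death.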 Values without a mark were called inactive. The source made the active and inactive calls. The calls were made as follows: active = growth percent below 10; inactive = the rest.

test system: MDA-MB-468 breast; test: NCI-60 one-dose screen, 48 h (100 = growth as untreated, 0 = no growth, -100 = all killed); settings: 10 µM unless noted

| Compound | growth |
| --- | --- |
| CCOC(=O)c1c(/C=C/C(=O)O)nc2ccccc2c1/C=C/c1ccccc1 | 7.2% (active) |
| O=[N+]([O-])CC(c1ccccc1)c1c[nH]c2ccccc12 (stereo not given) | 22.7% |
| CC(CNc1nc(Nc2ccc(Cl)c(Cl)c2)nc(C(Cl)(Cl)Cl)n1)N(C)C (stereo not given) | -43.3% (active) |
| COc1cc(-c2nc(SC(C)C)nc(Nc3cccc(C)c3)c2C#N)cc(OC)c1OC | 117% |
| CC1CC2C3CCC4=CC(=O)CCC4(C)C3CCC2(C)C1(O)C(=O)CO (stereo not given) | 115% |
| CS(=O)(=O)c1ccc(-c2nc3ccccn3c2/C=N/Nc2nc(-c3ccc(Br)cc3)cs2)cc1 | 102% |
| c1ccc2c(N=NSc3ncnc4nc[nH]c34)c3ccccc3nc2c1 | -55.1% (active) |
| CC[C@@H](C(=O)[C@@H](C)[C@@H](O)[C@H](C)[C@@H]1O[C@@H]([C@@H](CC)C(=O)NCCc2ccc(F)cc2)CC[C@@H]1C)C1O[C@]2(C=CC(=O)[C@]3(CC[C@@](C)([C@H]4CC[C@](O)(CC)[C@H](C)O4)O3)O2)[C@H](C)C[C@@H]1C (stereo not given in full) | 13.5% |
| CC(C)(c1ccccc1)c1cc(O)c(C(C)(C)c2ccccc2)cc1O | 26.4% |
| COc1cc(-c2nc3ccc(C)cc3[nH]2)ccc1OCC(=O)N=Nc1c(O)[nH]c2ccc(Cl)cc12 | -48.7% (active) |
| COc1cccc(-c2nc3sccn3c2-c2ccnc(NCCCNS(=O)(=O)c3ccc(F)cc3)n2)c1 | 47.9% |
| C=C1C(=O)O[C@H]2[C@H]1CC/C(COC(=O)C(=O)c1cn(C)c3ccc(Cl)cc13)=C\CC[C@@]1(C)O[C@@H]21 | -88.2% (active) |
| COc1ccc(C(OCC2OC(n3ccc(NC(=O)c4ccccc4)nc3=O)C(O)C2O)(c2ccccc2)c2ccccc2)cc1 (stereo not given) | 45.9% |
| CC(=O)O[C@@H]1C[C@]2(C)[C@H]3[C@H](O)C[C@@H]4C5=CC(C)(C)CC[C@]5(C)CC[C@@]4(C)[C@]3(C)CC[C@H]2C(C)(C)[C@H]1O | 116% |
| COc1c(B(O)O)cc(C)cc1-c1nc2ccc3[nH]ncc3c2c2c1CCCC2 | 28.2% |
| c1ccc(COc2ccc(Nc3ncnc4c3cnn4-c3ccccc3)cc2)cc1 | 93.1% |
| O=C1Nc2ccccc2/C1=C\c1c(-c2ccccc2)nc2ccccn12 | 15.3% |
| CCCCOc1ccc(/C=N/NC(N)=S)cc1 | 66.5% |
| N#CSc1c[nH]c2cccc(/C=C/C(=O)/C=C(O)/C=C/c3cccc4[nH]cc(SC#N)c34)c12 | -55.8% (active) |
| O=C(N/N=C/c1cc2ccccc2n2nnnc12)Nc1ccccc1 | 98.3% |

| Compound | growth |
| --- | --- |
| CCCCCCCC(=O)SCC/C=C/[C@@H]1CC(=O)NCc2cc(ccn2)C2=N[C@@](C)(CS2)C(=O)N[C@@H](C(C)C)C(=O)O1 | 12.2% |
| C[C@H](C(=O)Nc1ccc(S(N)(=O)=O)cc1)S(=O)(=O)c1ccccc1 | 102% |
| CN1C2CCC1/C(=C\c1ccc(Cl)cc1)C1=C2[C@@H](c2ccc(Cl)cc2)C(C#N)=C(N)O1 (stereo not given in full) | 77.9% |
| Cc1ccccc1OC(=O)c1cccc(Cl)c1 | 107% |
| CCNCCNc1cc(C2CCCCC2)c(C#N)c2nc3ccccc3n12 | -45.3% (active) |
| c1ccc2cc3c(Nc4ccc(N5CCOCC5)cc4)ccnc3cc2c1 | 87.9% |
| COC(=O)c1ccc(NC2=C/C(=N/S(=O)(=O)c3ccc(C(=O)O)cc3)c3ccccc3C2=O)cc1 | -37.4% (active) |
| CCCC(=O)NC(c1cccnc1)c1cc(C)c2cccnc2c1O (stereo not given) | 19.8% |
| COc1cc(Nc2ccnc(N3CCN(c4ccnc5cc(Cl)ccc45)CC3)n2)cc(OC)c1 | -0.859% (active) |
| Nc1c(Cl)cc2c(c1Br)C(=O)c1ccccc1C2=O | 85.4% |
| CCCn1nc(-c2ccccc2)c2c(-c3ccccc3)onc2c1=O | 43.6% |
| COc1ccc(-c2noc(N)c2-c2cc(OC)c3c(c2)OCO3)cc1 | 25.6% |
| CCCCOc1nc2c(C)cccc2cc1C1CNC(=O)c2ccccc2N1 (stereo not given) | 51.6% |
| Cc1c(Cl)cccc1C(=O)Nc1nc2c(s1)CN(C(=O)Nc1cccc(C(F)(F)F)c1)CC2 | 16.7% |
| CCCCCCCCCCC(C(O)c1ccccc1)N1CCCCC1 (stereo not given) | -21.9% (active) |
| COc1ccc(/C=C2\CS(=O)(=O)C/C(=C\c3ccc(OC)cc3)C2=O)cc1 | -85.3% (active) |
| CC(=S)NC(=O)C(=O)/C=C1/NC(=O)C(=O)S1 | 102% |
| Cn1ccnc1C(=O)/C=C/c1ccc(CC(=O)Nc2ccc(F)cc2)cc1 | -4.62% (active) |
| CC1=N/C(=C\c2cccc(Br)c2)C(=O)O1 | 107% |
| O=[N+]([O-])c1ccc2[nH]cc(-c3c4ccsc4cc4[nH]c5ccc([N+](=O)[O-])cc5c34)c2c1 | 1.21% (active) |
